Measured values as given in PubChem BioAssay (NCI).
The panel holds about 79,000 compounds, 15% with a hit somewhere; the sample as a whole holds those more often. Active and inactive are the calls of the source. Cut-off read from the data, not from the text of the source: active = growth inhibition above about 70%; inactive = the rest.

How the values were obtained:
[1] = NCI Yeast Anticancer Drug Screen. Data for the rad52 strain (AID 147);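 note: 0% = growth of vehicle-treated control cultures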; settings: S. cerevisiae rad52 mutant growth inhibition, stronger effect = higher value
How it was run: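 Screen used a yeast mutant impaired in DNA repair. After compound exposure, growth was measured. Values reflect inhibition compared with vehicle-treated cells.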

[2] = NCI Yeast Anticancer Drug Screen. Data for the wt1 strain (AID 149);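 note: 0% = growth of vehicle-treated wt1 cultures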; settings: S. cerevisiae wt1 strain (SPY 50644) growth inhibition, stronger effect = higher value
How it was run: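 The wt1 strain was treated with compounds, and growth was compared with vehicle-treated cultures to give inhibition.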

[3] = NCI Yeast Anticancer Drug Screen. Data for the rad50EPP+ strain (AID 151);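 note: 0% = growth of vehicle-treated control cultures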; settings: S. cerevisiae rad50 mutant strain, stronger effect = higher value
How it was run: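 Exposing the rad50EPP+ strain to each compound, growth was compared with vehicle-only cultures to give inhibition.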

[4] = NCI Yeast Anticancer Drug Screen. Data for the mgt1 strain (AID 153); settings: S. cerevisiae mgt1 mutant growth inhibition, stronger effect = higher value
How it was run: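 Genetically defined yeast (mgt1) treated with compound; inhibition of growth expressed against vehicle-treated controls.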

[5] = NCI Yeast Anticancer Drug Screen. Data for the rad50 strain (AID 155);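 note: 0% = growth of vehicle-only cultures of the same strain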; settings: S. cerevisiae rad50 strain growth inhibition, stronger effect = higher value
How it was run: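 Cells are treated with compound, grown, and their growth is then scored against vehicle-only cultures of the same repair-deficient yeast strain.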

[6] = NCI Yeast Anticancer Drug Screen. Data for the mec2-1 strain (AID 157); settings: S. cerevisiae mec2-1 strain, stronger effect = higher value
How it was run: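 Readout is yeast growth inhibition, normalised to vehicle-treated controls, in the mec2-1 strain exposed to compound.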

[7] = NCI Yeast Anticancer Drug Screen. Data for the rad14 strain (AID 159);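 note: 0% = growth of vehicle-treated control cultures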; settings: S. cerevisiae rad14 strain growth inhibition, stronger effect = higher value
How it was run: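 Readout: yeast growth inhibition, referenced to vehicle-only cultures. Strain bears a defined alteration in DNA damage repair.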

[8] = NCI Yeast Anticancer Drug Screen. Data for the sgs1 mgt1 strain (AID 161);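 note: 0% = growth of cultures given vehicle only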; settings: S. cerevisiae sgs1 mgt1 strain, stronger effect = higher value
How it was run: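 Percent growth inhibition was derived by comparing compound-exposed mutant yeast with vehicle-exposed cultures. The strain carries alterations in DNA damage repair.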

[9] = NCI Yeast Anticancer Drug Screen. Data for the cln2 rad14 strain (AID 165);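 note: 0% = growth equal to vehicle treated cultures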; settings: S. cerevisiae cln2 rad14 strain, stronger effect = higher value
How it was run: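 Relative to vehicle controls, growth inhibition of compound-treated cln2 rad14 yeast was recorded.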

[10] = NCI Yeast Anticancer Drug Screen. Data for the bub3 strain (AID 167); settings: S. cerevisiae bub3 mutant strain, stronger effect = higher value
How it was run: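 Part of a panel of yeast mutants defective in DNA damage repair or cell cycle regulation. Each strain is grown with compound, and inhibition is calculated relative to solvent-treated cultures.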

[11] = NCI Yeast Anticancer Drug Screen. Data for the wt2 strain (AID 169);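 note: 0% = growth of vehicle-treated yeast cultures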; settings: S. cerevisiae wt2 strain growth inhibition, stronger effect = higher value
How it was run: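 Values express reduction in yeast growth under compound treatment, referenced to vehicle-treated cells.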

[12] = NCI Yeast Anticancer Drug Screen. Data for the mlh1 strain (AID 171);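 note: 0% = growth of vehicle-treated control cultures of the same strain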; settings: S. cerevisiae mlh1 strain growth inhibition, stronger effect = higher value
How it was run: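 Steps: expose the defined-mutant yeast strain to compound; expose a parallel culture to vehicle; measure growth; express compound effect as inhibition relative to the vehicle culture.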

[13] = NCI Yeast Anticancer Drug Screen. Data for the sgs1 strain (AID 173);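 note: 0% = growth of vehicle-only control cultures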; settings: S. cerevisiae sgs1 mutant, stronger effect = higher value
How it was run: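 Treat defined-mutant yeast with compound; measure growth; calculate inhibition relative to vehicle-treated cells.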

[14] = NCI Yeast Anticancer Drug Screen. Data for the mlh1 rad18 strain (AID 175); settings: S. cerevisiae mlh1 rad18 strain growth inhibition, stronger effect = higher value
How it was run: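 Test agents were incubated with a yeast strain of defined genotype (DNA damage repair defect). Inhibition of growth was derived by comparison with vehicle-exposed cultures.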

[15] = NCI Yeast Anticancer Drug Screen. Data for the rad18 strain (AID 177); settings: S. cerevisiae rad18 mutant growth inhibition, stronger effect = higher value
How it was run: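 A genetically defined yeast mutant impaired in DNA damage repair was treated with test compounds, then its growth was measured against cultures receiving vehicle alone.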

[16] = NCI Yeast Anticancer Drug Screen. Data for the CLN2oe strain (AID 163);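 note: 0% = growth of vehicle-only control cultures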; settings: S. cerevisiae CLN2oe strain, stronger effect = higher value
How it was run: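 Values reflect how much compound exposure reduced yeast growth, referenced to vehicle-exposed cells. Assay organism is a strain with a defined genetic change affecting cell-cycle control.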

[17] = at 5.0 µM (retest, dose inferred, filed as 0.5)
[18] = at 50.0 µM (retest, dose inferred, filed as 5.0)

Measured: growth inhibition

COc1ccc(-c2cc(-c3cc(C)cc(Cl)c3O)nc3[nH]c(=S)[nH]c(=S)c23)cc1
active: [1]; at 100.0 µM 72% | [4]; at 100.0 µM 94% | [5]; [18] 96% | [5]; at 50.0 µM 75.1% | [6]; at 50.0 µM 82.6% | [7]; at 100.0 µM 89% | [8]; at 50.0 µM 84.8% | [9]; [18] 76% | [10]; at 50.0 µM 70.5% | [11]; at 100.0 µM 87% | [12]; at 100.0 µM 87% | [13]; at 100.0 µM 93% | [14]; [18] 86% | [14]; at 50.0 µM 87.1%
inactive: [1]; at 1.2 µM 1% | [1]; at 3.7 µM 4% | [1]; at 11.0 µM 6% | [1]; at 33.0 µM 15% | [2]; at 1.2 µM 0% | [2]; at 3.7 µM -1% | [2]; at 11.0 µM 0% | [2]; at 33.0 µM 1% | [2]; at 100.0 µM 35% | [3]; at 1.2 µM 3% | [3]; at 3.7 µM -5% | [3]; at 11.0 µM -14% | [3]; at 33.0 µM -15% | [3]; at 100.0 µM -15% | [4]; at 1.2 µM -1% | [4]; at 3.7 µM -2% | [4]; at 11.0 µM -3% | [4]; at 33.0 µM 25% | [5]; at 1.2 µM 3% | [5]; at 3.7 µM 5% | [5]; [17] -32% | [5]; at 11.0 µM 6% | [5]; at 33.0 µM 11% | [5]; at 100.0 µM 57% | [6]; at 1.2 µM 0% | [6]; at 3.7 µM 0% | [6]; [17] 2% | [6]; at 11.0 µM -2% | [6]; at 33.0 µM 2% | [6]; [18] 62% | [6]; at 100.0 µM 57% | [7]; at 1.2 µM 1% | [7]; at 3.7 µM 4% | [7]; at 11.0 µM 9% | [7]; at 33.0 µM 17% | [8]; [17] -13% | [8]; [18] 68% | [9]; [17] 44% | [9]; at 50.0 µM 65.5% | [10]; at 1.2 µM 2% | [10]; at 3.7 µM 4% | [10]; [17] -20% | [10]; at 11.0 µM 0% | [10]; at 33.0 µM 1% | [10]; [18] 63% | [10]; at 100.0 µM 58% | [11]; at 1.2 µM 0% | [11]; at 3.7 µM -4% | [11]; at 11.0 µM -4% | [11]; at 33.0 µM 6% | [12]; at 1.2 µM -1% | [12]; at 3.7 µM -2% | [12]; at 11.0 µM 0% | [12]; at 33.0 µM 10% | [13]; at 1.2 µM 1% | [13]; at 3.7 µM -2% | [13]; at 11.0 µM -1% | [13]; at 33.0 µM 16% | [14]; [17] -31% | [15]; at 1.2 µM 0% | [15]; at 3.7 µM -2% | [15]; at 11.0 µM -16% | [15]; at 33.0 µM 8% | [15]; at 100.0 µM 61%

CC1=COC2=C(C)C(=O)C(=O)c3c(C)ccc1c32
inactive: [1]; at 1.2 µM 20% | [1]; at 3.7 µM 23% | [1]; at 11.0 µM 30% | [1]; at 33.0 µM 68% | [2]; at 1.2 µM 30% | [2]; at 3.7 µM 38% | [2]; at 11.0 µM 45% | [3]; at 1.2 µM 2% | [3]; at 3.7 µM 7% | [3]; at 11.0 µM 19% | [3]; at 33.0 µM 42% | [3]; at 100.0 µM 60% | [4]; at 1.2 µM 41% | [4]; at 3.7 µM 28% | [4]; at 11.0 µM 37% | [5]; at 1.2 µM 34% | [5]; at 3.7 µM 39% | [5]; [17] 25% | [5]; at 11.0 µM 53% | [5]; [18] 47% | [6]; at 1.2 µM 43% | [6]; at 3.7 µM 40% | [6]; [17] 36% | [6]; at 11.0 µM 48% | [6]; [18] 59% | [7]; at 1.2 µM 10% | [7]; at 3.7 µM 17% | [7]; at 11.0 µM 20% | [8]; [17] 51% | [8]; [18] 67% | [16]; at 1.2 µM 37% | [16]; at 3.7 µM 44% | [16]; at 11.0 µM 36% | [10]; at 1.2 µM 67% | [11]; at 1.2 µM -19% | [11]; at 3.7 µM -18% | [11]; at 11.0 µM -19% | [11]; at 33.0 µM 6% | [12]; at 1.2 µM 25% | [12]; at 3.7 µM 27% | [12]; at 11.0 µM 47% | [13]; at 1.2 µM 23% | [13]; at 3.7 µM 29% | [13]; at 11.0 µM 35% | [14]; [17] 5% | [15]; at 1.2 µM -3% | [15]; at 3.7 µM 18% | [15]; at 11.0 µM 30%
active: [1]; at 100.0 µM 93% | [2]; at 33.0 µM 77% | [2]; at 100.0 µM 96% | [4]; at 33.0 µM 89% | [4]; at 100.0 µM 94% | [5]; at 33.0 µM 85% | [5]; at 50.0 µM 88.3% | [5]; at 100.0 µM 93% | [6]; at 33.0 µM 80% | [6]; at 50.0 µM 89.2% | [6]; at 100.0 µM 95% | [7]; at 33.0 µM 79% | [7]; at 100.0 µM 95% | [8]; at 50.0 µM 77.5% | [16]; at 33.0 µM 77% | [16]; at 100.0 µM 95% | [10]; at 3.7 µM 70% | [10]; [17] 77% | [10]; at 11.0 µM 84% | [10]; at 33.0 µM 91% | [10]; [18] 82% | [10]; at 50.0 µM 81% | [10]; at 100.0 µM 93% | [11]; at 100.0 µM 91% | [12]; at 33.0 µM 82% | [12]; at 100.0 µM 94% | [13]; at 33.0 µM 80% | [13]; at 100.0 µM 94% | [14]; [18] 71% | [14]; at 50.0 µM 80% | [15]; at 33.0 µM 79% | [15]; at 100.0 µM 93%

CCCC/C=C1\CCC(CN2CCCC2)C1=O (stereo not drawn)
inactive: [1]; at 1.2 µM -18% | [1]; at 3.7 µM -24% | [1]; at 11.0 µM -10% | [1]; at 33.0 µM 17% | [2]; at 1.2 µM -10% | [2]; at 3.7 µM -17% | [2]; at 11.0 µM 9% | [2]; at 33.0 µM 16% | [2]; at 100.0 µM 26% | [3]; at 1.2 µM -4% | [3]; at 3.7 µM -6% | [3]; at 11.0 µM -8% | [3]; at 33.0 µM 10% | [4]; at 1.2 µM 21% | [4]; at 3.7 µM 21% | [4]; at 11.0 µM 39% | [4]; at 33.0 µM 62% | [5]; at 1.2 µM 7% | [5]; at 3.7 µM 25% | [5]; [17] 40% | [5]; at 11.0 µM 20% | [5]; at 33.0 µM 40% | [5]; [18] 44% | [6]; at 1.2 µM 0% | [6]; at 3.7 µM 7% | [6]; [17] 4% | [6]; at 11.0 µM 27% | [6]; at 33.0 µM 23% | [6]; [18] 35% | [6]; at 50.0 µM 59.2% | [8]; [17] 18% | [8]; [18] 51% | [16]; at 1.2 µM 28% | [16]; at 3.7 µM 48% | [16]; at 11.0 µM 49% | [9]; [17] 39% | [9]; [18] 55% | [10]; at 1.2 µM 1% | [10]; at 3.7 µM 33% | [10]; [17] 50% | [10]; at 11.0 µM 39% | [10]; at 33.0 µM 63% | [11]; at 1.2 µM -33% | [11]; at 3.7 µM -17% | [11]; at 11.0 µM -3% | [11]; at 33.0 µM 20%
active: [1]; at 100.0 µM 79% | [3]; at 100.0 µM 76% | [4]; at 100.0 µM 95% | [5]; at 50.0 µM 83% | [5]; at 100.0 µM 79% | [6]; at 100.0 µM 85% | [8]; at 50.0 µM 78.2% | [16]; at 33.0 µM 70% | [16]; at 100.0 µM 79% | [9]; at 50.0 µM 73.3% | [10]; [18] 81% | [10]; at 50.0 µM 80.7% | [10]; at 100.0 µM 94% | [11]; at 100.0 µM 74%
